# The whole screen tested about 53,000 compounds, of which about 900 (1.7%) showed an effect of 50% or more. The sample holds strong results, similar compounds and a random draw of the others, so the mix is not that of the screen.
# System: Mycobacterium tuberculosis
# Experiment: Cornell - Phenotypic assay to identify agents that inhibit growth of Mycobacterium tuberculosis
# Assay type: functional
# Design: scale not given: direction of the effect not stated beside the values
# Details: 10 mM as filed; unlikely as a test dose
row,Structure (SMILES),Percent Effect [%]
1,CCCc1noc(CN2CCCC2c2ccsc2)n1 (stereo not drawn),52.86
2,O=C(COC[C@]12COC[C@H]1CN(C1CCC1)C2)N1CCCC1.O=C(O)C(F)(F)F,-23.94
3,CCCOc1cc(F)ccc1NC(=O)NCc1noc(C)n1,7.548
4,COC(=O)[C@H](CC(C)C)NC(=O)c1snnc1-c1ccc(OC)cc1,25.36
5,CC(=O)N1CC(c2n[nH]c3ncccc23)C1,-13.82
6,Cc1ccc(C(=O)N2CC(=O)N(Cc3ccco3)CC(O)C2)cc1 (stereo not drawn),7.151
7,CCc1nc(CNc2nc3c(s2)c(C)nn3C)cs1,82.51
8,CC1CCN(C(=O)NCCc2cc(F)ccc2F)C1 (stereo not drawn),29.01
9,c1cc(CN2CCCC(c3ccnc4nccn34)C2)ccn1 (stereo not drawn),21.25
10,O=C(CN1CCCC1Cn1cncn1)Nc1ccnn1C1CCCC1 (stereo not drawn),39.34
11,COCC1c2nnn(CC3CC3)c2CCN1Cc1ccncc1.O=C(O)C(F)(F)F.O=C(O)C(F)(F)F (stereo not drawn),18.59
12,Cn1nnnc1SC1CCc2ccccc2NC1=O (stereo not drawn),4.345
13,CCc1cccc(OCCN(C)C(=O)c2ccccc2NCC(=O)O)c1,10.74
14,COC(=O)C(NC(=O)c1ccco1)c1cc(F)ccc1F (stereo not drawn),104.5
15,COc1ccc(NC(=O)Cn2nc(C)c(C(C)=O)c2C)cc1,109.6
16,CCC(Nc1nc(C(C)C)nc2c1cnn2C)c1ccc(O)cc1 (stereo not drawn),1.347
17,CN1CCN(Cc2cccnc2)C(=O)C12CCN(Cc1ccco1)CC2.O=C(O)C(F)(F)F.O=C(O)C(F)(F)F.O=C(O)C(F)(F)F,15.2
18,CS(=O)(=O)CCSc1n[nH]c(-c2ccc3c(c2)CCC3)n1,22.85
19,CN(Cc1ccc(F)cc1)[C@@H]1CN(S(=O)(=O)N(C)C)C[C@H]1O,11.25
20,Cc1cc2ccccc2n1CCC(=O)N1CCCC1Cn1cccn1 (stereo not drawn),91.97
21,CO[C@@H]1CN(C)S(=O)(=O)[C@@]12CCN(Cc1ccccc1)C2,9.469
22,O=C(O)CCCN1C[C@@H](c2ccccc2F)[C@@]2(CCCCC(=O)N2)C1,43.05
23,O=C(Cn1ccc2ccccc21)N1CCC(Oc2ncccc2Br)CC1,58.45
24,Cc1ccc(CN2Cc3c(C(=O)N4CCOCC4)nn(C)c3C2)s1.O=C(O)C(F)(F)F,15.84
25,COCc1nc(C2CCN(Cc3ncc[nH]3)CC2)no1,-22.72
26,Cc1cc(NC(=O)NCc2nncn2C)ccc1OC(C)C,-0.4289

row,Structure (SMILES),Percent Effect [%]
1,O=S(=O)(NC1CCC2(CC1)OCCO2)c1ccccc1Br,9.266
2,CCc1nnc2sc(-c3cc(C(C)C)n[nH]3)nn12,-59.74
3,Cc1cc(NC2CCN(c3ccc(F)cc3)CC2)n2nc(C)cc2n1,39.2
4,CCC(C)NC(=O)c1coc(COc2cccc(F)c2)n1 (stereo not drawn),60.97
5,O=C(CC(SC1CCCCC1)C(=O)O)c1ccc(Cl)cc1 (stereo not drawn),11.66
6,COCCN(C)C(C(=O)O)c1ccc2ccccc2c1 (stereo not drawn),-16.36
7,CCc1ccccc1NC(=O)c1cnn(C)c1C,25.28
8,Cc1cc(C)n(CC2CN(CC(=O)NC3CCCCC3)CCO2)n1 (stereo not drawn),-10.09
9,O=C(c1cccc2ccnn12)N1CCCC1Cn1cccn1 (stereo not drawn),2.312
10,COCCc1noc(C2CCN(C(=O)Nc3cccs3)CC2)n1,17.42
11,Cc1cc(C[C@@H]2CCC[C@H]2NCc2ccccc2C(F)(F)F)on1.O=C(O)CC(O)(CC(=O)O)C(=O)O,12.28
12,COc1ccc2cc(NC(=O)CCNc3ncccn3)cnc2c1,-7.502
13,Cc1ccc(CNC(C)(C)c2noc(C(C)(C)C)n2)o1,-0.4607
14,CC(=O)NCCCC(=O)N1CCC(Sc2cccc(C)c2)CC1,15.76
15,Cc1ccc(-c2nc(CC(=O)NCC3CCOC3)cs2)o1 (stereo not drawn),19.26
16,O=C(Nc1nc2c(s1)CN(C(=O)NCc1cccs1)CC2)C1CC1,25.74
17,NC(=O)C1CCCN1Cc1cccc(NC(=O)c2ccc(Cl)cc2F)c1 (stereo not drawn),-4.35
18,COCC(C)N1CCN(CCc2ccc3c(c2)CCO3)CC1 (stereo not drawn),-12.27
19,CCCn1cc(C(=O)N2CCCC2(C)c2nc(C)cc(N)n2)cn1 (stereo not drawn),-4.951
20,CCC(Nc1ccc(CCN2CCOCC2)cc1)C(N)=O (stereo not drawn),-19.51
21,COc1cc(CN2CCN(c3cccc(OC)c3)C(=O)C2)cc(OC)c1,8.627
22,O=C(NCC(Cc1cccc(F)c1)N1CCCC1=O)c1ccc(=O)[nH]n1 (stereo not drawn),14.14
23,CCC(C)(C)n1nnnc1C(c1cccs1)N1CCc2ccccc21 (stereo not drawn),26.96
24,OC(CN(Cc1ccccc1)Cc1ccncc1)c1cccs1 (stereo not drawn),4.252
25,CO[C@H]1CCN(Cc2nccs2)C[C@@H]1Cc1ccccc1,32.3
26,CN1C(=O)C2(CC(=O)Nc3[nH]ncc32)c2cc(Cl)ccc21 (stereo not drawn),9.602

row,Structure (SMILES),Percent Effect [%]
1,Cc1csc(C(Cc2ccsc2)NC(=O)CN(C)Cc2ccccn2)n1.Cl (stereo not drawn),68.23
2,CCN(Cc1nc(C)no1)C(=O)C1CC(=O)N(Cc2ccccn2)C1 (stereo not drawn),0.6142
3,CO[C@@H]1CC[C@H]2[C@H]1OCCN2C(=O)COc1ccc(F)cc1,15.86
4,N#CCCn1nc(C(F)(F)F)c2c1CCCC2,-22.61
5,N#Cc1ncn(CC(=O)Nc2cc(Cl)ccc2F)n1,104.7
6,Cc1cc(C[C@@H]2COC[C@H]2NCc2ccc(C)c(C)c2)on1.O=C(O)CC(O)(CC(=O)O)C(=O)O,-9.136
7,Cn1cccc1C(O)CNC(=O)COc1ccccc1F (stereo not drawn),31.15
8,Cn1nc(COc2cccnc2)c2c1CCN(CC1CC1)C2.O=C(O)C(F)(F)F.O=C(O)C(F)(F)F,-1.302
9,CCN(CC)S(=O)(=O)N1CC[C@H](c2ccccc2)[C@@H]2[C@H]1CCCCN2C,1.905
10,Cc1ccc(Oc2cc(F)ccc2O[C@@H]2CCC[C@@H](N)[C@H]2O)cc1,30.66
11,Cc1cccc(NC2CCN(C(=O)Nc3ccc(F)c(F)c3)CC2)n1,108.1
12,CC(=O)N1CCc2c(nc(N(C)C)nc2N(C)CCC2CCCCO2)C1 (stereo not drawn),-8.037
13,Cc1[nH]/c(=N\C(=O)c2csc(NC3CCCC3)n2)sc1C,105
14,O=C(c1ccncc1)N1CCCC1c1nc(O)cc(-c2ccccn2)n1 (stereo not drawn),-36.16
15,COC(=O)[C@@H](NC(=O)c1snnc1-c1ccc(OC)cc1)C(C)C,58.81
16,CN1CCOC(C)(C(=O)Nc2nccs2)C1 (stereo not drawn),-67.22
17,O=C(CC1CCCC1)N1CCC(c2noc(-c3ccccn3)n2)CC1,12.79
18,O=C(NCCCN1CCCC1=O)c1nc(-c2ccc3[nH]ccc3c2)no1,3.66
19,CCSCc1cccc(NCc2cccnc2)c1,73.99
20,Cc1ccc(S(=O)(=O)c2ncccc2CN2CCCC2)cc1,-5.255
21,CCS(=O)(=O)CCNc1nc(C2CCCC2)nc2c1cnn2C,-9.599
22,CCCN(CCC)c1ncc(S(=O)(=O)c2ccc(OC)cc2)c(N)n1,26.01
23,CC(c1nc(C(C)(C)C)no1)N1CCN(C(=O)CN2CCOCC2)CC1 (stereo not drawn),8.353
24,CNc1cc(CCNS(=O)(=O)c2ccccc2)nc(-c2ccccn2)n1,45.23
25,CC(=O)N1CCCC1c1cccc(Oc2ccccc2F)n1 (stereo not drawn),16.34
26,CCCc1cc(C(=O)NCCC2=CCCCC2)[nH]n1,32.79

row,Structure (SMILES),Percent Effect [%]
1,COc1ccccc1N1CCC(CNCc2cccc(O)c2)C1 (stereo not drawn),38.06
2,Cc1cc(OCC(=O)NS(=O)(=O)c2c(C)noc2C)ccc1Cl,39.96
3,c1cc(-c2nc3c(c(NCCc4c[nH]cn4)n2)CCNCC3)ccn1,-23.76
4,CCC(CO)NC(=O)Nc1ccc(OCC(F)(F)F)c(C)c1 (stereo not drawn),-5.78
5,Cc1noc(C)c1CNC(=O)N1CCCC(C)CC1 (stereo not drawn),12.27
6,CC(C)c1noc(C[S+]([O-])CC(=O)Nc2cc(F)ccc2F)n1 (stereo not drawn),57.68
7,O=C(O)COc1ccccc1CN1CCCC1c1ccncn1 (stereo not drawn),-19.71
8,Cc1nc2c(c(NCc3cc4ccccc4s3)n1)CCNCC2,31.59
9,CCN(CC)C(=O)CN1CCC2(C=Cc3cc(Cl)c(C)cc3O2)CC1,52.2
10,CO[C@@H]1CCC[C@@H](NC(=O)CCCn2cncn2)[C@H]1O,5.133
11,CN(Cc1nnc(C2CC2)n1C)C1CCN(Cc2ccon2)C1 (stereo not drawn),-5.558
12,COc1ccc(C(=O)NS(C)(=O)=O)cc1-c1ccccc1,36.61
13,CC(C)NC(=O)c1csc(NC2CC2)n1,29.51
14,COc1ccc(OCc2cc(C(=O)N3CCC(O)CC3)n[nH]2)c(Cl)c1,6.579
15,CCCC(O)CN1CC(C)(C)CN(C(=O)c2ccccc2)CC1=O (stereo not drawn),6.323
16,Cc1ccc(S(=O)(=O)NCCc2ccoc2)s1,103.3
17,COC(=O)CCCN(C)C(c1cccnc1)c1ccc(F)cc1F (stereo not drawn),105.8
18,COc1cccc2c1ccn2CCNC(=O)CC(C)C,-27.68
19,Cc1nn(C)c(Cl)c1CNCc1cccnc1N1CCCCC1.Cl,10.36
20,COc1cc(OC)cc(-c2noc(CN)n2)c1,-71.7
21,CC(NC(=O)N1CCN(c2cccs2)CC1)c1ccncc1 (stereo not drawn),62.51
22,CN1CCN(c2nsc(-c3ccccc3)c2C#N)CC1,72.37
23,CC(C)(C)n1ncc(NCc2ccccc2)c(Cl)c1=O,-56.94
24,COc1ccc(CN(C)C(=O)CCC(=O)c2cccs2)c(OC)c1OC,32.22
25,CC(C)Cc1noc(-c2ccc(NCc3noc(C(C)C)n3)nc2)n1,44.87

# — ChEMBL document CHEMBL3988442, “University of Dundee, Small-Polar-MMV Screening Library” (2021)
